Laboratory results published in PubChem BioAssay.
Several values for one entry are separate records, joined by “and”; a condition that tells them apart may be missing. Equal values may be shown once. Activity calls are given as the source filed them.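 Rule for the calls, unless noted: active = inhibition at or above 50% relative to wild type and mutant plate controls; inactive = inhibition below 50%.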

Tests used:
[1] = inhibitors of TNFa-induced NFkB p65 translocation, primary screen, imaging, HUVEC, MLSMR starter and 10KST1 sets (AID 438;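 active = inhibition above 20% together with a positive visual image hit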;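 note: compound added about 3h40 before a 20 min TNFalpha stimulation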;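 for inhibition: signal is the nuclear over cytoplasmic p65 intensity ratio per well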); details: HUVEC TNFa-induced p65 nuclear translocation; cell count: measured here: nuclei count (cytotoxicity indicator), at 2.08 µM; inhibition: at 2 µM, stronger effect = higher value, 0% TNFa-plus-vehicle, 100% no-TNFa wells
[2] = inhibitors of mutant huntingtin aggregation, primary screen, imaging, exon1htt(103Q)mCFP cells, high-content imaging (AID 483;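 active = visual image review flags a hit and inhibition of aggregation exceeds 20%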;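 note: compound exposure lasted 3 days before fixation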;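 for nuclei count: percent of the per-plate median nuclei count of sample wells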); details: exon1htt(103Q)mCFP cell line, aggregate imaging, at 2 µM; inhibition of aggregation: stronger effect = higher value; nuclei count: measured here: cell count, toxicity
[3] = inhibitors of E-selectin induction by TNFa, primary screen, imaging, HUVEC, immunofluorescence, MLSMR starter and 10KST1 sets (AID 487;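 active = visually confirmed hit in the image check and inhibition above 20%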;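 for inhibition: signal is fraction of cell area covered by stained E-selectin grains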;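 for nuclei count: 100% = median nuclei count of all wells on the same plate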); details: HUVEC TNFalpha-induced E-selectin immunofluorescence imaging, at 2 µM; inhibition: stronger effect = higher value; nuclei count: measured here: cell number, toxicity
[4] = DUSP6 inhibitors restoring Erk phosphorylation by chemical complementation, primary imaging in DUSP6-transfected HeLa (AID 609;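 active = compounds giving at least 50% inhibition in the cell-based MKP-3 phosphatase rescue imaging test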;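 for inhibition: phospho-Erk level distribution per well compared with pooled transfected vehicle control wells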); details: HeLa MKP-3 transfected, phospho-Erk imaging KS statistic, at 10 µM, cells stimulated with TPA for 15 min
[5] = biological target: Dual specificity protein phosphatase 6 (Homo sapiens) (UniProt Q16828); assay: as above; details: HeLa MKP-3 transfected, phospho-Erk imaging KS statistic; at 10 µM; stronger effect = higher value; cells stimulated with TPA for 15 min
[6] = biological target: Voltage-gated potassium channel subunit beta-2 (Rattus norvegicus) (UniProt P62483); assay: KvBeta enzyme negative modulators, primary screen, biochemical, NADPH fluorescence (AID 622;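 active = fluorescence slope higher than the sample average by over 3 SD, cut at about -0.22 in these data, passing the limit was not always enough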;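 note: slope of raw intensity against log time taken from 70 to 1610 s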); details: recombinant KvBeta, 4-cyanobenzaldehyde reduction, at 10 µM, stronger effect = higher value
[7] = biological target: Voltage-gated potassium channel subunit beta-2 (Rattus norvegicus) (UniProt P62483); assay: KvBeta positive modulators, primary screen, biochemical, NADPH fluorescence (AID 623;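 active = NADPH fluorescence slope more negative than the mean of all samples by about 3 SD, 99.7% confidence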;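 note: fluorescence intensity change per second fitted from 20 to 320 s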); details: Recombinant KvBeta, NADPH fluorescence decrease slope, 10 min; at 10 µM; stronger effect = lower value
[8] = biological target: Alpha-2C adrenergic receptor (Homo sapiens) (UniProt P18825); assay: modulators of alpha2C/GIRK thallium flux, primary screen, cell-based, HEK293 alpha2C/GIRK1/2 (AID 624;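 active = fluorescence slope after compound addition differing from the mean of all screened samples at 99.7% confidence, in either direction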;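 note: slope of fluorescence ratio to pre-addition baseline per second over 15 to 24 s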); details: thallium flux BTC fluorescence, at 10 µM, actives lie on both sides
[9] = inhibitors of larval lipid processing in zebrafish, primary screen, whole organism, PED6 fluorescence, gall bladder and intestine (AID 686;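 active = a full or partial loss of lipid-probe fluorescence in the fish gall bladder, intestine or both, judged by eye; inactive = no fluorescence loss, or compound toxic to the fish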;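 note: larvae 5 to 7 days old with five fish per well; signal comes from phospholipase A2 cleavage of quenched PED6 carried via bile; overnight exposure to compound and PED6 before scoring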); details: Zebrafish larvae PED6 lipid processing, fluorescence scoring; screened at 20 µM (by protocol)
[10] = inhibitors of Chlamydomonas gravitaxis, primary screen, whole organism, Chlamydomonas reinhardtii, WT vs cilia-less mutant, absorbance, 96-well (AID 463189); details: OD600 absorbance, 2 days, at 10 µM, stronger effect = higher value;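 note: 0% = wild type cc124 cells in DMSO and 100% = ciliumless bld1 mutant cells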
[11] = inhibitors of Sendai virus-induced IRF3 signaling, primary screen, TLR/RLR signaling modifier project, cell-based, Sendai virus stimulus, luciferase, 10K MLSCN set (AID 602276;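 active = inhibition at or above 50% at 10 µM; inactive = inhibition below 50%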;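 note: firefly luciferase from ISG56 promoter only with Renilla not read in this screen; 0% = Sendai virus plus DMSO and 100% = medium plus DMSO without virus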); details: HEK293 RL24 IRF3 luciferase reporter, at 10 µM, stronger effect = higher value
[12] = inhibitors of poly I:C-induced TLR3 signaling, primary screen, cell-based, poly I:C stimulus, luciferase, 10K MLSCN set (AID 602277;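 active = inhibition of the reporter signal at or above 50%; inactive = inhibition below 50%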); details: HEK293-TLR3 RL24 IRF3 luciferase reporter, at 10 µM, stronger effect = higher value
[13] = measured here: cell density z-score
[14] = measured here: nuclear c-Myc green intensity z-score
[15] = measured here: nuclear pErk red intensity z-score, stronger effect = higher value

Chain of Alpha-2C adrenergic receptor (Homo sapiens) (P18825 whole entry, looked up): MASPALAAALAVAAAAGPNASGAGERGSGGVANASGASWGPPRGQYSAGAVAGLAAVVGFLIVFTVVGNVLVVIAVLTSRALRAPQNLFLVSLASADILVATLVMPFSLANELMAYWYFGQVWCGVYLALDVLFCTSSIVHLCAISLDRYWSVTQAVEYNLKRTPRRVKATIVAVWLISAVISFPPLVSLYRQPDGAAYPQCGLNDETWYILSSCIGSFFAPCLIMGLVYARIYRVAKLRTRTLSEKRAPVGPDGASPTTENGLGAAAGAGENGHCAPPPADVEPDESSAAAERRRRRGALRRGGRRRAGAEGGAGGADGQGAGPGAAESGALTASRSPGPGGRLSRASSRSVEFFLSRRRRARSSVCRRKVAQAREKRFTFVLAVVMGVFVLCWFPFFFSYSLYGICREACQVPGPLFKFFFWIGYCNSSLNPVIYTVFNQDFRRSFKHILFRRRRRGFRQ
Chain of Dual specificity protein phosphatase 6 (Homo sapiens) (Q16828 whole entry, looked up): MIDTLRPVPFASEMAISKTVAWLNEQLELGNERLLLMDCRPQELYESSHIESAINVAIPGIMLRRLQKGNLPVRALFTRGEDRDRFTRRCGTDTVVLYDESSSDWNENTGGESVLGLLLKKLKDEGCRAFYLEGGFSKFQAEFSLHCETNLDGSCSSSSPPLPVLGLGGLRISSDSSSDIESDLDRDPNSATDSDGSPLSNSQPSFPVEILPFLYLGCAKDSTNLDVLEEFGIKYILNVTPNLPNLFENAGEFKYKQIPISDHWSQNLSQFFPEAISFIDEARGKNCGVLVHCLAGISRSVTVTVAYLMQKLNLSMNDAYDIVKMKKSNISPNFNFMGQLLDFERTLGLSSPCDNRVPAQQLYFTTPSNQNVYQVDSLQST
Chain of Voltage-gated potassium channel subunit beta-2 (Rattus norvegicus) (P62483 whole entry, looked up): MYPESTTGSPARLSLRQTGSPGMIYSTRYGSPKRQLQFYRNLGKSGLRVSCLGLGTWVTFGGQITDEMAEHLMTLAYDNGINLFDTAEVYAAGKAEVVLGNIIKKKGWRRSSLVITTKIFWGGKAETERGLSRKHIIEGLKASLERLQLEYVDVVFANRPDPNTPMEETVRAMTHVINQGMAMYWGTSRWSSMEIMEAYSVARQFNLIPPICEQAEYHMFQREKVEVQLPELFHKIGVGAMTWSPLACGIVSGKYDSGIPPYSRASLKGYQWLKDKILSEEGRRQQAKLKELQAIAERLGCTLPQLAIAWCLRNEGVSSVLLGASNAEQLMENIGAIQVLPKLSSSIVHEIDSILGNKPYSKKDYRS

Structure (SMILES)	cell count [1]	inhibition [1]	inhibition of aggregation [2]	nuclei count [2]	inhibition [3]	nuclei count [3]	z-score [4, 13]	z-score [4, 14]	z-score [4, 15]	inhibition [5]	fluorescence slope [6]	NADPH fluorescence slope [7]	slope [8]	outcome [9]	inhibition [10]	inhibition [11]	inhibition [12]
CCN1CCN(c2nc3c(C)cccn3c(=O)c2/C=C(\C#N)S(=O)(=O)c2ccccc2)CC1	501	-1.7% (inactive)	-13.4% (inactive)	108%	-71.1% (inactive)	118%	0.894	-1.58	2.23	3.5% (inactive)	-0.517 (inactive)	-1.8e-05 (inactive)	0.00181 (inactive)	inactive	18.9% (inactive)	9.29% (inactive)	23.8% (inactive)
COc1ccc(CCN2CCC(Nc3nc4ccccc4n3Cc3ccc(F)cc3)CC2)cc1	525	-1.3% (inactive)	-3% (inactive)	83.3%	-28.6% (inactive)	107%	-0.393	1.49	0.359	7.39% (inactive)	-0.513 (inactive)	-0.000106 (inactive)	0.00466 (inactive)	inactive	133% (active)	-3.81% (inactive)	-23.6% (inactive)
CC(CN1c2ccccc2Sc2ccccc21)N(C)C (configuration not stated)	546	2.6% (inactive)	6.8% (inactive)	100%	-48.8% (inactive)	109%	2	-0.736	0.272	-0.828% (inactive)	-0.478 (inactive)	-1.7e-05 (inactive)	0.0061 (inactive)	inactive	91.5% (active) and 139% (active)	5.11% (inactive)	31% (inactive)
c1cc2c(cc1C1=Nn3c(nnc3C3CCCCC3)SC1)OCO2	636	-0.8% (inactive)	5.8% (inactive)	31.9%	-52.3% (inactive)	113%	-0.24	0.613	-0.0709	-6.06% (inactive)	-0.481 (inactive)	-8.1e-05 (inactive)	0.00571 (inactive)	inactive	-5.58% (inactive)	25.1% (inactive)	31% (inactive)
C[C@]12CCC(=O)C=C1CC[C@@H]1[C@@H]2[C@@H](O)C[C@@]2(C)[C@H]1CC[C@]2(O)C(=O)COC(=O)CCC(=O)O	638 and 636	1.3% (inactive) and -6.2% (inactive)	-14.6% (inactive) and 5.9% (inactive)	81.4% and 75.3%	-73.5% (inactive) and -140% (inactive)	113% and 141%	-0.295 and 0.975	-0.899 and -0.385	-0.0646 and -0.0458	7.39% (inactive) and 11.3% (inactive)	-0.492 (inactive) and -0.463 (inactive)	-9e-05 (inactive) and -1.6e-05 (inactive)	0.00441 (inactive) and 0.00453 (inactive)	inactive	1.85% (inactive) and -7.48% (inactive) and -3.81% (inactive)	5.11% (inactive) and 1.12% (inactive)	30.2% (inactive) and 30.8% (inactive)
C[C@@H]1C[C@H]2[C@@H]3C[C@H](F)C4=CC(=O)C=C[C@]4(C)[C@@]3(F)[C@@H](O)C[C@]2(C)[C@@]1(O)C(=O)CO	647	-3.8% (inactive)	-18.8% (inactive)	42.3%	-111% (inactive)	128%	-1.38	0.0959	0.878	9.37% (inactive)	-0.535 (inactive)	-3.8e-05 (inactive)	0.00526 (inactive)	inactive	-6.12% (inactive)	-11.6% (inactive)	33.6% (inactive)
CC1(C)Cc2c(sc3c2C2=NCCN2C=N3)CO1	624	-7% (inactive)	4.2% (inactive)	124%	-54.1% (inactive)	139%	-0.0476	0.11	-0.119	-2.69% (inactive)	-0.328 (inactive)	-8.5e-06 (inactive)	0.00463 (inactive)	inactive	63.1% (active)	-17.5% (inactive)	-3.31% (inactive)
CCCCOc1ccc(C(=O)CCN2CCCCC2)cc1	591	-10.4% (inactive)	4.2% (inactive)	92.4%	-91.6% (inactive)	114%	0.144	-0.213	-1.06	7.39% (inactive)	-0.421 (inactive)	-5.1e-05 (inactive)	0.00405 (inactive)	inactive	61.3% (active)	4.68% (inactive)	21.9% (inactive)
COc1cccc(N2CCN(c3ncnc4c3[nH]c3ccc(F)cc34)CC2C)c1 (configuration not stated)	342	-7% (inactive)	10.9% (inactive)	92.8%	11.4% (inactive)	127%	0.762	0.103	-1.52	-3.5% (inactive)	-0.393 (inactive)	-9.3e-05 (inactive)	0.00384 (inactive)	inactive	25.3% (inactive)	2.95% (inactive)	98.8% (active)
Cc1cc(C)n(-c2nnc(C)n2/N=C/c2ccco2)n1	609	-8.3% (inactive)	-21.9% (inactive)	106%	-232% (inactive)	159%	1.68	-0.585	0.108	20.2% (inactive)	-0.501 (inactive)	-5.1e-05 (inactive)	0.00494 (inactive)	inactive	17.4% (inactive)	17.4% (inactive)	24% (inactive)
O=C(O)c1cc(O)c2c(c1)C(=O)c1cccc(O)c1C2=O	610	-3% (inactive)	26.7% (inactive)	100%	-98.1% (inactive)	128%	0.571	-1.15	1.27	3.45% (inactive)	-0.417 (inactive)	-1.3e-05 (inactive)	-0.00744 (active)	inactive	2.72% (inactive)	18% (inactive)	42.8% (inactive)
